# Measurements published in PubChem BioAssay (Tox21).
# Values without a mark were called inactive. Inconclusive results are not listed. Where a call stands in place of a potency, no number is given. Active and inactive are the calls of the source. The call rests on the fitted dose curve; in most records, active means well fitted curve in the direction sought with a large enough effect in the repeat runs; inconclusive means weak or mixed curves; inactive means no such curve, though single readings can be large; an effect the other way counts as inactive or inconclusive.
# Experiments:
# [1] = Human pregnane X receptor (PXR) small molecule agonists, qHTS cell viability counter screen (AID 1346977); further: nearly all actives have a fitted effect of over 50% in size; further: potency means the concentration at half of the fitted maximal effect
# Summary of the method: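 After a 5hr pre-incubation, PXR-Luc HepG2 cells received compounds plus positive control in DMSO and were kept 24hr at 37C. Cell viability was quantified by fluorescence from CellTiter-Fluor added for the final hour.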
# [2] = Caspase-3/7 induction in HepG2 cells by small molecules, qHTS assay (AID 1346978); further: nearly all actives have a fitted effect of over 15% in size
# Summary of the method: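 Wild-type HepG2 cells (2,000/well) were settled 5 h at 37 C, 5% CO2, then exposed to compounds in DMSO for 17 h. Caspase-3/7 activity was read by luminescence 30 min after adding Caspase-Glo 3/7 reagent at room temperature.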
# [3] = Caspase-3/7 induction in CHO-K1 cells by small molecules, qHTS assay (AID 1346980); further: nearly all actives have a fitted effect of over 15% in size
# Summary of the method: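 Wild-type cells were seeded at 1,500 per well and settled 5 hr at 37 C, 5% CO2, then exposed to DMSO-dissolved compounds for 17 hr. Caspase-Glo 3/7 reagent was added, and luminescence was read after 30min at room temperature.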
# [4] = Caspase-3/7 induction in HepG2 cells by small molecules, qHTS cell viability counter screen (AID 1346981); further: nearly all actives have a fitted effect of over 30% in size; further: potency means the concentration at half of the fitted maximal effect
# Summary of the method: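 HepG2, WT, 2,000 cells/well; 5 hr pre-incubation 37 C/5% CO2; compound pin-transferred from DMSO; 16 hr exposure; CellTiter-Fluor, 1 hr; fluorescence read.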
# [5] = biological target: Cytochrome P450 2D6 (Homo sapiens) (UniProt P10635); test: Cytochrome P450 Family 2 Subfamily D Member 6 (CYP2D6) small molecule antagonists: luciferase reporter qHTS assay (AID 1671196); further: nearly all actives have a fitted effect of over 50% in size; further: potency means the concentration at half of the fitted maximal effect
# Chain of Cytochrome P450 2D6 (Homo sapiens) (P10635 whole entry, looked up): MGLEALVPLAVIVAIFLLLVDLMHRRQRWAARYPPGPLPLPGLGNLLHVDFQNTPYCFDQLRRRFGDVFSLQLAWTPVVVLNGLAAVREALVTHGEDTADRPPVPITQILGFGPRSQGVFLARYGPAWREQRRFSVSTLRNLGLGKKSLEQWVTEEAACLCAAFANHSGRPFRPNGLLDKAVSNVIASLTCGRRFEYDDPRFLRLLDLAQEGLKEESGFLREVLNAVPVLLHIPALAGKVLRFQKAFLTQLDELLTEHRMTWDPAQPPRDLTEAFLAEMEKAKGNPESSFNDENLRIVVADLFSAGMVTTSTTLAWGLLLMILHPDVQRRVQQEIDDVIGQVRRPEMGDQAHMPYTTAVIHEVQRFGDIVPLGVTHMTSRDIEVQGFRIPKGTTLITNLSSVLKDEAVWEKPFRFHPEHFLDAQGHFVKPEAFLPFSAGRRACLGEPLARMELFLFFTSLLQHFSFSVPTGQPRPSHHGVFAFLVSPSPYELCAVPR
# Summary of the method: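 Read-out is luminescence from luciferin formed by CYP2D6 turnover of a proluciferin substrate, recorded as relative luminescence units. Reactions ran 1 h at room temperature after NADPH regeneration solution was added.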
# [6] = biological target: Nuclear receptor subfamily 1 group I member 2 (Homo sapiens) (UniProt O75469); test: Human pregnane X receptor (PXR) small molecule agonists, qHTS assay (AID 1346982); further: nearly all actives have a fitted effect of over 35% in size; further: potency means the concentration at half of the fitted maximal effect
# Chain of Nuclear receptor subfamily 1 group I member 2 (Homo sapiens) (O75469 whole entry, looked up): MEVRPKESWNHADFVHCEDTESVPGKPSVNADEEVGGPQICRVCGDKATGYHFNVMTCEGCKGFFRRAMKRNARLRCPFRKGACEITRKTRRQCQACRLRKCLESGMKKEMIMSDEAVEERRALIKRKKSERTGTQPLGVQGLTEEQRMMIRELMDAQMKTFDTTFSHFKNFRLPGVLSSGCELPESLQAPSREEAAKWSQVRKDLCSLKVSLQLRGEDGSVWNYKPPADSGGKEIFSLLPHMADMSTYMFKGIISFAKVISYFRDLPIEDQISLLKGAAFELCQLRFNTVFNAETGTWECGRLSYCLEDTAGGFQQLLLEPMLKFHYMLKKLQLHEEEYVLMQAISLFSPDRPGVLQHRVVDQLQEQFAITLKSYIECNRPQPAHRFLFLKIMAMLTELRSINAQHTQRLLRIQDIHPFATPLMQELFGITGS
# Summary of the method: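 Luciferase signal from ONE-Glo (30 min, room temperature) measured activation of hPXR-driven CYP3A4 reporter expression in PXR-Luc HepG2 cells treated with compounds for 24 hr at 37 C.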
# [7] = biological target: Nuclear receptor subfamily 1 group I member 2 (Rattus norvegicus) (UniProt Q9R1A7); test: Rat pregnane X receptor (rPXR) activation by small molecules, qHTS assay (AID 1346983); conditions: rPXR luciferase reporter cells, One-Glo luminescence, 24 h; max activation: hits give high values; further: nearly all actives have a fitted effect of over 20% in size
# Chain of Nuclear receptor subfamily 1 group I member 2 (Rattus norvegicus) (Q9R1A7 whole entry, looked up): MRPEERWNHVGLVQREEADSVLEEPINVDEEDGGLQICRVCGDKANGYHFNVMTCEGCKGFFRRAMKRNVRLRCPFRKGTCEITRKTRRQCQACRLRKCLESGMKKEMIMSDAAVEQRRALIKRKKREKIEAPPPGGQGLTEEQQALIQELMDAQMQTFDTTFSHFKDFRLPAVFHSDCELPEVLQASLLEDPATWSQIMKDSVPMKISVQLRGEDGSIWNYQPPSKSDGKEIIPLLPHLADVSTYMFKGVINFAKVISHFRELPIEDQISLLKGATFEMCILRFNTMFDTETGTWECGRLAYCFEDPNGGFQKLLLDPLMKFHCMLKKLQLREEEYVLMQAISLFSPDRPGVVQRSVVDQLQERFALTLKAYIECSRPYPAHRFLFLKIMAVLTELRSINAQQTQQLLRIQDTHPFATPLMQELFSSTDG
# Summary of the method: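 Cell-based rPXR luciferase reporter assay, 2,000 cells per well, rested 5hr at 37 C before compound addition in DMSO, then 24 hr at 37 C. One-Glo reagent was added and luminescence read after 30 min at room temperature.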
# [8] = biological target: Nuclear receptor subfamily 1 group I member 2 (Homo sapiens) (UniProt O75469); test: CYP3A4 induction through human pregnane X receptor (PXR) by small molecules, qHTS assay (AID 1346984); further: nearly all actives have a fitted effect of over 40% in size; further: potency means the concentration at half of the fitted maximal effect
# Summary of the method: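 Luminescence readout: luciferase signal after One-Glo (30 min, room temperature), following 3 h at 37C with 3uM final Luciferin-IPA P450 substrate. Cells were DPX-2 (HepG2, PXR/CYP3A4-luc co-transfected) dosed for 24 h.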
# [9] = biological target: Nuclear receptor subfamily 1 group I member 2 (Homo sapiens) (UniProt O75469); test: Human pregnane X receptor (PXR) activation by small molecules, qHTS assay (AID 1346985); further: nearly all actives have a fitted effect of over 40% in size
# Summary of the method: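 DPX-2 cells (HepG2 co-transfected with a PXR response element and a CYP3A4-promoter luciferase construct) were seeded at 2,000 per well, rested 5 hr at 37C, then exposed to DMSO-dissolved compounds for 24 hr. Activation was read as luciferase luminescence.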
# [10] = Caspase-3/7 induction in CHO-K1 cells by small molecules, qHTS cell viability counter screen (AID 1346979); further: nearly all actives have a fitted effect of over 35% in size; further: potency means the concentration at half of the fitted maximal effect
# Summary of the method: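 Multiplexed with Caspase-Glo 3/7 in CHO-K1 cells, this counter screen added CellTiter-Fluor after 16hr of compound exposure and recorded fluorescence 1hr later.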
SMILES,Potency [1],outcome [2],Potency [3],Potency [4],Potency [5],Potency [6],max activation [7],Potency [8],Potency [9],Potency [10]
Nc1cnn([C@@H]2O[C@H](CO)[C@@H](O)[C@H]2O)c(=O)n1,inactive,inactive,inactive,inactive,inactive,,,,,
NC(N)=N/N=C/c1c(Cl)cccc1Cl,29.8 µM (active),inactive,,29.8 µM (active),13.8 µM (active),inactive,-2.41%,inactive,inactive,
NCCCOCCOCCOCCCN,inactive,inactive,inactive,inactive,20 µM (active),,,,,
Cc1ccc(C(=O)C(C)CN2CCCCC2)cc1 (stereo not drawn),inactive,inactive,inactive,,0.977 µM (active),inactive,-1.62%,inactive,inactive,
CCc1nn(C2CCCCC2)c2cc(C3(C#N)CCC(C(=O)O)CC3)ccc12 (stereo not drawn),48.6 µM (active),inactive,inactive,15.4 µM (active),inactive,68.6 µM (active),,,,
CCOc1ccc2[nH]cc(C(=O)NCc3ccccc3)c(=O)c2n1,inactive,inactive,inactive,,inactive,19.3 µM (active),,,,
O=C(O)COC(=O)Cc1ccccc1Nc1c(Cl)cccc1Cl,inactive,inactive,inactive,inactive,inactive,,-0.166%,inactive,inactive,
CC(C)c1ccccc1C(C)C,inactive,inactive,,inactive,,inactive,,,,
CCCCCCCCN(C)C,inactive,inactive,inactive,inactive,inactive,inactive,,,,
CCOC(=O)C1=C(C)NC(C)=C(C(=O)OC)C1c1cccc([N+](=O)[O-])c1 (stereo not drawn),inactive,inactive,inactive,inactive,inactive,,,,,
CN(C(=O)CCCOc1ccc2[nH]c(=O)ccc2c1)C1CCCCC1,inactive,inactive,,inactive,inactive,15 µM (active),,,,
CC(CN)CCCN (stereo not drawn),inactive,inactive,inactive,inactive,22.4 µM (active),24.3 µM (active),,,,
CCCCCCCCCCCCC(=O)O,inactive,inactive,inactive,inactive,inactive,,,,,
O=S(=O)(O)c1ccc(O)c2ncccc12,inactive,inactive,inactive,,,inactive,,,,
CC(=O)[C@@]1(O)CC[C@H]2[C@@H]3C[C@H](C)C4=CC(=O)CC[C@]4(C)[C@H]3CC[C@@]21C,inactive,inactive,inactive,inactive,34.7 µM (active),,,,,
CCCCCOC(=O)c1ccc(O)cc1,inactive,inactive,inactive,,71.8 µM (active),,,,,
CCCOc1ccc2nc(NC(=O)OC)[nH]c2c1,inactive,inactive,inactive,,inactive,,,,,
C=CC(=O)OCCOC(=O)CCC(=O)O,inactive,inactive,inactive,,inactive,inactive,,,,
CC1(C)CCC(C)(C)c2cc(NC(=O)c3ccc(C(=O)O)cc3)ccc21,inactive,inactive,inactive,,inactive,inactive,-8.01%,inactive,inactive,
CCCC[C@H]1CN(CC2CCOCC2)C(=O)OC12CCN(C1(C)CCN(C(=O)c3c(C)ncnc3C)CC1)CC2,inactive,inactive,inactive,,inactive,,,,,
Oc1ccc(C(O)CNCCCCCCNCC(O)c2ccc(O)c(O)c2)cc1O (stereo not drawn),inactive,inactive,inactive,,,inactive,-3.6%,inactive,inactive,
CC(C)(C)C1CCCCC1O (stereo not drawn),inactive,inactive,,,inactive,inactive,,,,
CN(C)CC[C@@H](c1ccc(Br)cc1)c1ccccn1,,inactive,inactive,inactive,3.89 µM (active),inactive,-1.37%,,inactive,inactive
CN(C)C/C=C(/c1ccc(Br)cc1)c1cccnc1,,inactive,inactive,inactive,,,-0.374%,,,inactive
O=C(Nc1ccccc1)OCC(CN1CCCCC1)OC(=O)Nc1ccccc1 (stereo not drawn),,inactive,inactive,inactive,0.436 µM (active),2.37 µM (active),0.646%,10 µM (active),,
Cc1cc(O)ccc1N,,inactive,,,20.1 µM (active),61.4 µM (active),,,,61.4 µM (active)
CC(Cc1cccc(C(F)(F)F)c1)NCCOC(=O)c1ccccc1 (stereo not drawn),,,inactive,inactive,0.0977 µM (active),inactive,-0.287%,inactive,inactive,
CCN(CC)CCNC(C(=O)OCCC(C)C)c1ccccc1 (stereo not drawn),,inactive,inactive,inactive,1.74 µM (active),,-0.588%,,,inactive
N#Cc1c(F)cccc1F,,inactive,inactive,inactive,inactive,,,,,inactive
